Data: PubChem BioAssay (NCI)
This is part of a sample that, as a whole, favours compounds with a hit. Of some 79,000 tested, about 15% had one in any assay. Active and inactive are the calls of the source. Cut-off read from the data, not from the text of the source: active = growth inhibition above about 70%; inactive = the rest.

Columns and labels:
[1] = NCI Yeast Anticancer Drug Screen. Data for the rad50 strain (AID 155);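 note: 0% = growth of vehicle-only cultures of the same strain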; details: S. cerevisiae rad50 strain growth inhibition, hits give high values
Procedure, shortened: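 Growth of the mutant yeast was measured after compound exposure and referenced to vehicle-treated cultures.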

[2] = NCI Yeast Anticancer Drug Screen. Data for the mec2-1 strain (AID 157); details: S. cerevisiae mec2-1 strain, hits give high values
Procedure, shortened: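 Yeast mec2-1 mutant treated with compound. Readout: growth inhibition vs vehicle controls.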

[3] = NCI Yeast Anticancer Drug Screen. Data for the sgs1 mgt1 strain (AID 161);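 note: 0% = growth of cultures given vehicle only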; details: S. cerevisiae sgs1 mgt1 strain, hits give high values
Procedure, shortened: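 Mutant yeast exposed to compound; growth scored against vehicle-only wells.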

[4] = NCI Yeast Anticancer Drug Screen. Data for the cln2 rad14 strain (AID 165);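 note: 0% = growth equal to vehicle treated cultures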; details: S. cerevisiae cln2 rad14 strain, hits give high values
Procedure, shortened: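 cln2 rad14 yeast strain; compound exposure; growth inhibition read vs vehicle controls.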

[5] = NCI Yeast Anticancer Drug Screen. Data for the bub3 strain (AID 167); details: S. cerevisiae bub3 mutant strain, hits give high values
Procedure, shortened: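 Whole-cell yeast assay. The mutant strain was incubated with compounds, and growth inhibition was determined by comparison with vehicle-treated cells.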

[6] = NCI Yeast Anticancer Drug Screen. Data for the mlh1 rad18 strain (AID 175); details: S. cerevisiae mlh1 rad18 strain growth inhibition, hits give high values
Procedure, shortened: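 Yeast w/ defined DNA-repair lesions; compound exposure; growth vs vehicle controls → % inhibition.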

[7] = at 5.0 µM (retest, dose inferred, filed as 0.5)
[8] = at 50.0 µM (retest, dose inferred, filed as 5.0)

Measured: growth inhibition

OCCN1c2ccccc2Sc2ccc(Cl)cc21
active: [1]; [8] 97% | [1]; at 50.0 µM 89.3% | [2]; [8] 98% | [2]; at 50.0 µM 92% | [3]; at 50.0 µM 90.8% | [4]; [8] 98% | [4]; at 50.0 µM 86.8% | [5]; [8] 97% | [5]; at 50.0 µM 91.3% | [6]; [8] 98% | [6]; at 50.0 µM 88.5%
inactive: [1]; [7] -1% | [2]; [7] -18% | [3]; [7] -14% | [3]; [8] 40% | [4]; [7] 30% | [5]; [7] 1% | [6]; [7] 12%

Cc1cc([N+](=O)[O-])ccc1NC(=O)N(C)CCOC(=O)Nc1ccccc1
inactive: [1]; [7] 48% | [2]; [7] 43% | [3]; [7] 42% | [4]; [7] 32% | [5]; [7] 44% | [6]; [7] 64%
active: [1]; [8] 90% | [1]; at 50.0 µM 84% | [2]; [8] 95% | [2]; at 50.0 µM 89.2% | [3]; [8] 96% | [3]; at 50.0 µM 89.5% | [4]; [8] 97% | [4]; at 50.0 µM 86.4% | [5]; [8] 97% | [5]; at 50.0 µM 89.3% | [6]; [8] 96% | [6]; at 50.0 µM 87.8%

CC(C)c1ccc(O)c(O)c(=O)c1 (tested in a mixture with another compound)
active: [1]; [7] 99% | [1]; [8] 100% | [1]; at 50.0 µM 99.5% | [2]; [7] 100% | [2]; [8] 100% | [2]; at 50.0 µM 99.7% | [3]; [7] 99% | [3]; [8] 99% | [3]; at 50.0 µM 99.5% | [4]; [7] 97% | [4]; [8] 99% | [4]; at 50.0 µM 99.1% | [5]; [7] 99% | [5]; [8] 100% | [5]; at 50.0 µM 99.3% | [6]; [7] 99% | [6]; [8] 99% | [6]; at 50.0 µM 99.3%

CC(=O)N(C)c1cc(NCc2ccccc2)ccc1OCc1ccccc1
active: [1]; [8] 96% | [1]; at 50.0 µM 98.1% | [2]; [8] 95% | [2]; at 50.0 µM 97.8% | [3]; [8] 96% | [3]; at 50.0 µM 97.7% | [4]; at 50.0 µM 79.8% | [5]; at 50.0 µM 95.7% | [6]; [8] 96% | [6]; at 50.0 µM 98.3%
inactive: [1]; [7] 1% | [2]; [7] 12% | [3]; [7] 2% | [4]; [7] -60% | [4]; [8] 24% | [5]; [7] -7% | [5]; [8] -65% | [6]; [7] -1%

S=C(Nc1ccccc1)N(Cc1ccccc1)c1ccccc1
active: [6]; [8] 72%
inactive: [1]; [7] -7% | [1]; [8] 51% | [1]; at 50.0 µM 62% | [2]; [7] 10% | [2]; [8] 57% | [2]; at 50.0 µM 28.6% | [3]; [7] -7% | [3]; [8] 50% | [3]; at 50.0 µM 46.2% | [4]; [7] -8% | [4]; [8] 8% | [4]; at 50.0 µM 32.5% | [5]; [7] 3% | [5]; [8] 42% | [5]; at 50.0 µM 65.9% | [6]; [7] 4% | [6]; at 50.0 µM 48.7%
